According to PubChem BioAssay AID1159580 (chemical genetic matrix, 2015):
Among all 5,500 compounds or so, about 2,000 (36%) were called active. Inconclusive results (about 18%) are left out. Rule as the data show it: active = normalized growth mostly below about 0.91 (no sharp cut-off); inconclusive = no clear call, values can overlap the other calls; inactive = mostly above about 0.92. The list shows a part of the results.

Assay: chemical genetic growth profiling, strain panel (AID 1159580);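 also: tested at 20 µM; growth read once vehicle control cultures reached saturation at 30 °C; 1 = growth at the plate median or of vehicle wells; lower values mean less growth of the strain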
Details: S. cerevisiae deletion strains, growth OD

Measured: normalized growth

O=C(O)c1cn(-c2ccc(F)cc2)c2cc(N3CCNCC3)c(F)cc2c1=O
inactive: locus YAL021C, strain ccr4, stronger effect = lower value 0.949 | locus YAL026C, strain drs2, stronger effect = lower value 0.975 | locus YAL030W, strain snc1, stronger effect = lower value 0.964 | locus YBL061C, strain skt5, stronger effect = lower value 0.981 | locus YBR009C, strain hhf1, stronger effect = lower value 0.979 | locus YBR023C, strain chs3, stronger effect = lower value 0.966 | locus YBR171W, strain sec66, stronger effect = lower value 0.958 | locus YBR231C, strain swc5, stronger effect = lower value 0.967 | locus YBR279W, strain paf1, stronger effect = lower value 0.959 | locus YCL011C, strain gbp2, stronger effect = lower value 0.975 | locus YCL016C, strain dcc1, stronger effect = lower value 0.983 | locus YCL061C, strain MRC1, stronger effect = lower value 0.969 | locus YCL069W, strain vba3, stronger effect = lower value 0.983 | locus YCR088W, strain abp1, stronger effect = lower value 0.982 | locus YDL005C, strain med2, stronger effect = lower value 0.985 | locus YDL040C, strain nat1, stronger effect = lower value 0.979 | locus YDR001C, strain nth1, stronger effect = lower value 0.952 | locus YDR069C, strain doa4, stronger effect = lower value 0.94 | locus YDR137W, strain rgp1, stronger effect = lower value 0.921 | locus YDR159W, strain sac3, stronger effect = lower value 0.96 | locus YDR195W, strain ref2 0.921 | locus YDR297W, strain sur2, stronger effect = lower value 0.981 | locus YDR334W, strain swr1, stronger effect = lower value 0.938 | locus YDR335W, strain msn5, stronger effect = lower value 0.949 | locus YDR392W, strain spt3, stronger effect = lower value 1.02 | locus YEL003W, strain gim4, stronger effect = lower value 0.96 | locus YEL037C, strain rad23, stronger effect = lower value 0.959 | locus YEL061C, strain CIN8 (second series), stronger effect = lower value 0.97 | locus YER015W, strain faa2, stronger effect = lower value 0.983 | locus YER016W, strain bim1, stronger effect = lower value 0.967 | locus YER111C, strain swi4, stronger effect = lower value 0.967 | locus YER155C, strain BEM2 (second series), stronger effect = lower value 0.919 | locus YFR010W, strain ubp6, stronger effect = lower value 0.949 | locus YGL167C, strain pmr1, stronger effect = lower value 0.941 | locus YGL173C, strain kem1, stronger effect = lower value 0.984 | locus YGL227W, strain vid30, stronger effect = lower value 0.954 | locus YGL240W, strain doc1, stronger effect = lower value 0.944 | locus YGL253W, strain hxk2, stronger effect = lower value 0.993 | locus YHR013C, strain ard1, stronger effect = lower value 0.982 | locus YHR027C, strain rpn1, stronger effect = lower value 0.976 | locus YHR030C, strain SLT2, stronger effect = lower value 1.04 | locus YHR079C, strain IRE1, stronger effect = lower value 1.03 | locus YHR142W, strain chs7, stronger effect = lower value 1.01 | locus YJL092W, strain hpr5, stronger effect = lower value 0.974 | locus YJL095W, strain BCK1 (second series), stronger effect = lower value 0.977 | locus YJL095W, strain BCK1, stronger effect = lower value 0.976 | locus YJL115W, strain asf1, stronger effect = lower value 0.963 | locus YJL129C, strain trk1, stronger effect = lower value 0.992 | locus YJL154C, strain vps35, stronger effect = lower value 0.97 | locus YJL164C, strain tpk1, stronger effect = lower value 0.993 | locus YJL166W, strain qcr8, stronger effect = lower value 0.947 | locus YJL187C, strain SWE1, stronger effect = lower value 0.979 | locus YJR066W, strain TOR1, stronger effect = lower value 0.985 | locus YKL160W, strain elf1, stronger effect = lower value 0.989 | locus YKR026C, strain gcn3, stronger effect = lower value 0.962 | locus YKR091W, strain srl3, stronger effect = lower value 0.979 | locus YLL001W, strain dnm1, stronger effect = lower value 0.977 | locus YLL026W, stronger effect = lower value 0.967 | locus YLL041C, strain sdh2, stronger effect = lower value 0.977 | locus YLR027C, strain aat2, stronger effect = lower value 0.982 | locus YLR113W, strain HOG1, stronger effect = lower value 0.975 | locus YLR221C, strain rsa3, stronger effect = lower value 0.992 | locus YLR258W, strain gsy2, stronger effect = lower value 0.979 | locus YLR262C, strain YPT6 (second series), stronger effect = lower value 0.951 | locus YLR320W, strain mms22, stronger effect = lower value 0.981 | locus YLR342W, strain FKS1, stronger effect = lower value 0.96 | locus YLR357W, strain rsc2, stronger effect = lower value 0.958 | locus YLR370C, strain arc18, stronger effect = lower value 0.948 | locus YLR384C, strain iki3, stronger effect = lower value 0.971 | locus YML120C, strain ndi1, stronger effect = lower value 0.972 | locus YMR058W, strain fet3, stronger effect = lower value 0.968 | locus YMR125W, strain sto1, stronger effect = lower value 0.967 | locus YMR129W, stronger effect = lower value 0.997 | locus YMR205C, strain PFK2, stronger effect = lower value 0.995 | locus YMR231W, strain pep5, stronger effect = lower value 0.973 | locus YNL071W, strain lat1, stronger effect = lower value 0.991 | locus YNL183C, strain NPR1, stronger effect = lower value 0.982 | locus YNL209W, strain ssb2, stronger effect = lower value 0.972 | locus YNL248C, strain rpa49, stronger effect = lower value 1.02 | locus YNL322C, strain KRE1 (second series), stronger effect = lower value 0.966 | locus YNR049C, strain mso1, stronger effect = lower value 0.979 | locus YOR001W, strain rrp6, stronger effect = lower value 0.952 | locus YOR070C, strain gyp1, stronger effect = lower value 0.984 | locus YOR080W, strain dia2, stronger effect = lower value 0.945 | locus YOR083W, strain WHI5, stronger effect = lower value 0.987 | locus YOR106W, strain vam3, stronger effect = lower value 0.962 | locus YOR231W, strain MKK1, stronger effect = lower value 1.01 | locus YOR265W, strain rbl2, stronger effect = lower value 0.974 | locus YOR270C, strain vph1, stronger effect = lower value 0.947 | locus YOR290C, strain snf2, stronger effect = lower value 0.965 | locus YPL051W, strain arl3, stronger effect = lower value 0.955 | locus YPL078C, strain atp4, stronger effect = lower value 0.972 | locus YPL106C, strain sse1, stronger effect = lower value 0.895 | locus YPL240C, strain hsp82, stronger effect = lower value 0.996 | locus YPL256C, strain CLN2, stronger effect = lower value 1.06
